Data reported in PubChem BioAssay AID1159580 (chemical genetic matrix, 2015).
Out of some 5,500 compounds screened, about 2,000 (36%) were called active. About 18% were inconclusive and are not listed. Rule as the data show it: active = normalized growth mostly below about 0.91 (no sharp cut-off); inconclusive = no clear call, values can overlap the other calls; inactive = mostly above about 0.92. The list shows a part of the results.

Assay: chemical genetic growth profiling, strain panel (AID 1159580);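 also: tested at 20 µM; growth read once vehicle control cultures reached saturation at 30 °C; 1 = growth at the plate median or of vehicle wells; lower values mean less growth of the strain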
Conditions: growth OD

Measured: normalized growth

COC1=CC(C)[C@@H]2C[C@H]3OC(=O)C[C@H]4C(C)=C(OC)C(=O)C([C@@]34C)[C@@]2(C)C1=O (some centres undefined)
inactive: S. cerevisiae deletion strains, locus YKL009W, strain mrt4, hits give low values 1.01 | S. cerevisiae deletion strains, locus YKL068W, hits give low values 1 | S. cerevisiae deletion strains, locus YKL085W, strain MDH1 (second series), hits give low values 1 | S. cerevisiae deletion strains, locus YKL085W, strain MDH1, hits give low values 1 | S. cerevisiae deletion strains, locus YKL160W, strain elf1, hits give low values 1 | S. cerevisiae deletion strains, locus YKL190W, strain CNB1, hits give low values 1.01 | S. cerevisiae deletion strains, locus YKR001C, strain vps1, hits give low values 0.986 | S. cerevisiae deletion strains, locus YKR026C, strain gcn3, hits give low values 0.96 | S. cerevisiae deletion strains, locus YKR091W, strain srl3, hits give low values 0.967 | S. cerevisiae deletion strains, locus YLL001W, strain dnm1, hits give low values 0.969 | S. cerevisiae deletion strains, locus YLL026W, hits give low values 0.985 | S. cerevisiae deletion strains, locus YLL041C, strain sdh2, hits give low values 0.983 | S. cerevisiae deletion strains, locus YLR027C, strain aat2, hits give low values 0.992 | S. cerevisiae deletion strains, locus YLR039C, strain RIC1, hits give low values 1.06 | S. cerevisiae deletion strains, locus YLR058C, strain SHM2, hits give low values 1.02 | S. cerevisiae deletion strains, locus YLR102C, strain apc9, hits give low values 1.02 | S. cerevisiae deletion strains, locus YLR113W, strain HOG1, hits give low values 1.03 | S. cerevisiae deletion strains, locus YLR221C, strain rsa3, hits give low values 1.01 | S. cerevisiae deletion strains, locus YLR258W, strain gsy2, hits give low values 0.968 | S. cerevisiae deletion strains, locus YLR262C, strain YPT6 (second series), hits give low values 0.991 | S. cerevisiae deletion strains, locus YLR262C, strain YPT6, hits give low values 1.16 | S. cerevisiae deletion strains, locus YLR268W, strain sec22, hits give low values 1.04 | S. cerevisiae deletion strains, locus YLR320W, strain mms22, hits give low values 0.975 | S. cerevisiae deletion strains, locus YLR330W, strain CHS5, hits give low values 1.01 | S. cerevisiae deletion strains, locus YLR342W, strain FKS1 (second series), hits give low values 1.01 | S. cerevisiae deletion strains, locus YLR342W, strain FKS1, hits give low values 0.976 | S. cerevisiae deletion strains, locus YLR357W, strain rsc2, hits give low values 0.942 | S. cerevisiae deletion strains, locus YLR370C, strain arc18, hits give low values 0.978 | S. cerevisiae deletion strains, locus YLR371W, strain rom2, hits give low values 1.02 | S. cerevisiae deletion strains, locus YLR384C, strain iki3, hits give low values 0.967 | S. cerevisiae deletion strains, locus YLR418C, strain cdc73, hits give low values 1 | S. cerevisiae deletion strains, locus YML016C, strain PPZ1, hits give low values 1.01 | S. cerevisiae deletion strains, locus YML032C, strain rad52, hits give low values 1.01 | S. cerevisiae deletion strains, locus YML120C, strain ndi1, hits give low values 0.99 | S. cerevisiae deletion strains, locus YML124C, strain tub3, hits give low values 1.01 | S. cerevisiae deletion strains, locus YMR058W, strain fet3, hits give low values 0.976 | S. cerevisiae deletion strains, locus YMR078C, strain ctf18, hits give low values 1.03 | S. cerevisiae deletion strains, locus YMR125W, strain sto1, hits give low values 0.975 | S. cerevisiae deletion strains, locus YMR129W, hits give low values 0.987 | S. cerevisiae deletion strains, locus YMR205C, strain PFK2, hits give low values 0.946 | S. cerevisiae deletion strains, locus YMR223W, strain ubp8, hits give low values 1.01 | S. cerevisiae deletion strains, locus YMR231W, strain pep5, hits give low values 0.973 | S. cerevisiae deletion strains, locus YMR263W, strain SAP30, hits give low values 1.02 | S. cerevisiae deletion strains, locus YMR307W, strain GAS1, hits give low values 1.17 | S. cerevisiae deletion strains, locus YNL067W, strain RPL9B, hits give low values 1.03 | S. cerevisiae deletion strains, locus YNL071W, strain lat1, hits give low values 0.987 | S. cerevisiae deletion strains, locus YNL153C, strain GIM3, hits give low values 1.02 | S. cerevisiae deletion strains, locus YNL183C, strain NPR1, hits give low values 0.988 | S. cerevisiae deletion strains, locus YNL209W, strain ssb2, hits give low values 1 | S. cerevisiae deletion strains, locus YNL233W, strain BNI4, hits give low values 1.03 | S. cerevisiae deletion strains, locus YNL248C, strain rpa49, hits give low values 1.01 | S. cerevisiae deletion strains, locus YNL250W, strain rad50, hits give low values 1.03 | S. cerevisiae deletion strains, locus YNL271C, strain bni1, hits give low values 1.01 | S. cerevisiae deletion strains, locus YNL298W, strain CLA4, hits give low values 1.02 | S. cerevisiae deletion strains, locus YNL307C, strain MCK1, hits give low values 1.01 | S. cerevisiae deletion strains, locus YNL322C, strain KRE1 (second series), hits give low values 0.988 | S. cerevisiae deletion strains, locus YNL322C, strain KRE1, hits give low values 1 | S. cerevisiae deletion strains, locus YNR049C, strain mso1, hits give low values 0.973 | S. cerevisiae deletion strains, locus YNR052C, strain pop2, hits give low values 1.01 | S. cerevisiae deletion strains, locus YOL006C, strain TOP1, hits give low values 1.08 | S. cerevisiae deletion strains, locus YOL012C, strain htz1 2.07 | S. cerevisiae deletion strains, locus YOL147C, strain pex11, hits give low values 1 | S. cerevisiae deletion strains, locus YOR001W, strain rrp6, hits give low values 0.993 | S. cerevisiae deletion strains, locus YOR061W, strain CKA2, hits give low values 1.01 | S. cerevisiae deletion strains, locus YOR069W, strain VPS5, hits give low values 1.01 | S. cerevisiae deletion strains, locus YOR070C, strain gyp1, hits give low values 0.987 | S. cerevisiae deletion strains, locus YOR080W, strain dia2, hits give low values 0.977 | S. cerevisiae deletion strains, locus YOR083W, strain WHI5, hits give low values 1.01 | S. cerevisiae deletion strains, locus YOR106W, strain vam3, hits give low values 0.992 | S. cerevisiae deletion strains, locus YOR136W, strain idh2, hits give low values 1.01 | S. cerevisiae deletion strains, locus YOR144C, strain elg1, hits give low values 1.01 | S. cerevisiae deletion strains, locus YOR184W, strain ser1, hits give low values 1.02 | S. cerevisiae deletion strains, locus YOR231W, strain MKK1, hits give low values 1.04 | S. cerevisiae deletion strains, locus YOR265W, strain rbl2, hits give low values 0.982 | S. cerevisiae deletion strains, locus YOR270C, strain vph1, hits give low values 0.975 | S. cerevisiae deletion strains, locus YOR290C, strain snf2, hits give low values 0.903 | S. cerevisiae deletion strains, locus YOR316C, strain cot1, hits give low values 1.01 | S. cerevisiae deletion strains, locus YPL051W, strain arl3, hits give low values 1 | S. cerevisiae deletion strains, locus YPL078C, strain atp4, hits give low values 0.996 | S. cerevisiae deletion strains, locus YPL106C, strain sse1, hits give low values 0.978 | S. cerevisiae deletion strains, locus YPL240C, strain hsp82, hits give low values 0.987 | S. cerevisiae deletion strains, locus YPL241C, strain CIN2, hits give low values 1.01 | S. cerevisiae deletion strains, locus YPL256C, strain CLN2, hits give low values 1.01 | S. cerevisiae deletion strains, locus YPR119W, strain clb2, hits give low values 1.01 | S. cerevisiae deletion strains, locus YPR141C, strain kar3, hits give low values 1.01 | S. cerevisiae deletion strains, locus YPR163C, strain tif3, hits give low values 1.01 | S. cerevisiae deletion strains, locus YPR167C, strain met16, hits give low values 1 | S. cerevisiae deletion strains, strain wtn01, hits give low values 1.01 | S. cerevisiae strains, strain wild type, hits give low values 1.01
